# Sampled rows, rich in hits. Any-hit rate of the full collection: about 10%.
# JMJD2A Tudor inh – inhibitors of human JMJD2A Tudor domain; O75164; AlphaScreen JMJD2A-Tudor / H3K4me3 peptide binding; Potency, µM (highest dose often 114 µM), for inactives: at the top dose activity change, negative = inhibition, usual class: inhibitors; 390,000 compounds, 4.4% hits; also: % is scaled to controls: 0 for no effect and ±100 for the full control effect; nearly all actives have a fitted effect of over 50% in size
# GLS inh – blocks human kidney-isoform glutaminase activity. 410,000 compounds, 0.21% hits. GLS enzymatic activity, qHTS titration. Potency, µM (series often up to 45.5 µM), without a hit: top-dose activity change, negative = inhibition, most hits filed as inhibitors. AID 624170. O94925; also: % is scaled to controls: 0 for no effect and ±100 for the full control effect
#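 Compounds were pin-transferred onto hKGA, after which L-glutamine (1 mM solution) and a detection mix of glutamate oxidase, HRP and Amplex Red were added. Initial and 30 min RT fluorescence reads were collected.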
# BAZ2B inh – inhibitors of human BAZ2B bromodomain | Q9UIF8 | AlphaScreen BAZ2B-H3K14Ac peptide displacement | Potency, µM (series often up to 114 µM), without a hit: at the top dose activity change, negative = inhibition, usual class: inhibitors | 360,000 compounds, 4.4% hits | AID 504333; also: % is scaled to controls: 0 for no effect and ±100 for the full control effect; nearly all actives have a fitted effect of over 60% in size
#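 In this displacement format the biotinylated H3(5-23) peptide acetylated at Lys14 serves as ligand at 50 nM, with BAZ2B at 50 nM in PBS pH 7.4 containing 0.01% Tween-20. Donor and acceptor beads are 10 ug/mL final.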
# HP1b chromo inh – HP1-beta chromodomain-methylated histone interaction inhibition; AlphaScreen HP1-beta / biotin-H3K9me3 peptide binding; AID 540317; 390,000 compounds, 0.56% hits; P83916; Potency, µM (doses to about 114 µM), inactives show at the highest dose activity change, negative = inhibition, most hits filed as inhibitors; also: nearly all actives have a fitted effect of over 70% in size
# Target sequence (P83916 whole entry, looked up): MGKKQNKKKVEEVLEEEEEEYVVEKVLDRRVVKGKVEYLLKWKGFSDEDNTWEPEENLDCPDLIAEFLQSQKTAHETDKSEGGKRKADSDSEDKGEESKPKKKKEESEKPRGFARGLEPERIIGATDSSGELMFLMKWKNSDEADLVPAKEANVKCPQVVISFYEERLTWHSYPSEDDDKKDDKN
#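 AlphaScreen: HP1-beta (50 nM) preformed 30 min with biotin-H3(1-18)K9me3 peptide (50 nM) in PBS pH 7.4, 0.01% Tween-20. Compound added for 30 min at RT, then streptavidin donor/nickel chelate acceptor beads (10 ug/mL) for 30 min.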
# G9a block – G9a (human) methyltransferase inhibition; Q96KQ7; G9a H3K9 monomethylation, AlphaScreen, 2 h; Potency, µM (doses to about 102 µM), for the others: top-dose activity, negative = inhibition, most hits filed as inhibitors; 350,000 compounds, 8.8% hits; AID 504332; also: % is scaled to controls: 0 for no effect and ±100 for the full control effect; nearly all actives have a fitted effect of over 75% in size
# Target sequence (Q96KQ7 913-1193 limits assumed): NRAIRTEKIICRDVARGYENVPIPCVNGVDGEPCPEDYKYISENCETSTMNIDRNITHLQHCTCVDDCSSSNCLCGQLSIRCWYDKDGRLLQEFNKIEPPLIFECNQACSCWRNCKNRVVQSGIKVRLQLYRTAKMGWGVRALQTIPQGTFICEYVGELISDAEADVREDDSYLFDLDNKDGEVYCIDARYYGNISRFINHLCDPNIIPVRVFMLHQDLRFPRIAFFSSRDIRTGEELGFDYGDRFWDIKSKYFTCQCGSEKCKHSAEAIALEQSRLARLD
#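 G9a (20 nM) preincubated 15 min RT with compounds, then 500 nM biotinylated H3K9 peptide and 20 uM SAM added; 2 h RT reaction. Monomethyl-H3K9 product detected by AlphaScreen with anti-H3K9me1 antibody, streptavidin donor and anti-rabbit IgG acceptor beads.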
# * = called active by the depositor; ? = inconclusive; . = no result given; ! = not active in a repeat; [ ] = dose if it differs, or a comment. Calls follow the shape of the dose curve; as a rule, active = well fitted curve in the direction sought with a large enough effect; inconclusive = small, poorly fitted or top-dose-only effect, or another doubt; inactive = no such curve, though single readings can be large; an effect the other way counts as inactive or inconclusive. Potency is read from the fitted curve at half-maximal effect.
SMILES,JMJD2A Tudor inh,GLS inh,BAZ2B inh,HP1b chromo inh,G9a block
Cc1ccc(/C=C2\CC(C)CC3=C2NC(=S)NC3c2ccc(C)cc2)cc1 (centres undefined),?,-1.2%,-29.5%,-18.4%,?
CN(C)CCCN(C(=O)c1ccc(S(=O)(=O)N2CCc3ccccc32)cc1)c1nc2ccc(F)cc2s1,?,19.9%,?,?,44.7µM*
S=C1NC(c2ccccc2)=CC(c2ccccc2)N1 (centres undefined),-28.5%,0.7%,?,18.2%,31.6µM*
Cc1cc(C)cc(NC(=O)CC2NCCNC2=O)c1 (centres undefined),-10.6%,-2.1%,9.5%,11.8%,3.6%[59 µM]
COC(=O)c1ccc(OCCCCN(C)Cc2ccccc2)cc1,31.6µM*,0.7%,56.2µM*,?,10µM*
COc1ccc(-c2nc(SCc3ccccc3)n(S(C)(=O)=O)n2)cc1,3.2%,.,-19.6%,44.8%,22.5%[59 µM]
COC(=O)c1c(NC(=O)CN2C(=O)C(=O)N(CC(C)C)C2=O)sc2c1CCCCC2,-27.2%,4.3%,-37.8%,-17.9%,4.6%[59 µM]
CCN1C(=O)/C(=C2/C=Cc3ccccc3N2CC)SC1=S,11.2µM*,10.2%,7.94µM*,?,12.6µM*
Cc1ccc(N2C(=O)c3ccccc3C2Nc2ccccc2F)nc1 (centres undefined),-9.0%,-2.8%,-0.8%,59.0%,50.1µM*
Cc1ccc(Nc2nc3ccc(C(=O)c4ccccc4)cc3n3c(C)nnc23)c(C)c1,2.4%,-1.5%,-12.5%,29.4%,5.7%[59 µM]
COCCNC(=O)c1ccc2c(=O)n(CCCN3CCCC3=O)c(=S)[nH]c2c1,?,-24.1%,?,14.3%,?
Cc1ccc(S(=O)(=O)N(C)C[C@@H]2Oc3c(NC(=O)C4CC4)cccc3C(=O)N([C@@H](C)CO)C[C@@H]2C)cc1,0.0%,-7.3%,.,54.7%,.
CCOC(=O)C1CCN(CC(=O)Nc2cc(S(=O)(=O)N3CCCCC3)ccc2Cl)CC1,-12.3%,13.1%,-6.2%,19.8%,0.9%
CCOC(=O)CSc1nc2c(sc(=S)n2-c2ccccc2OC)c(=O)n1-c1ccccc1OC,-15.9%,-12.3%,-17.2%,7.7%,-8.4%
CC(=O)C1=C(O)C(=O)N(c2ccc(S(=O)(=O)Nc3nccs3)cc2)C1c1ccc(F)cc1 (centres undefined),-15.9%,-11.6%,-28.6%,3.0%,56.2µM*
O=c1c2cn[nH]c2[nH]c(=S)n1-c1cccc2ccccc12,-33.8%,21.6%,-7.5%,14.3%,50.1µM*
BrC(=C\c1ccccc1)/C=N/Nc1ccc2nncn2n1,?,-3.0%,44.7µM*,-27.8%,.
CC(C)COCc1ccc(O)c2ncccc12,44.7µM*,-1.0%,25.1µM*,16.5%,-10.8%[59 µM]
CCN(C(=O)CSc1nc2ccccc2c(=O)n1-c1ccccc1F)C1CCS(=O)(=O)C1 (centres undefined),-11.7%,1.5%,.,24.4%,.
CC1=CC(C)C2(COC(c3ccc[n+](C)c3)OC2)C(C)C1 (centres undefined),22.4µM*,10.3%,-36.0%,-5.2%,?
Cc1ccc(S(=O)(=O)Nc2cccc(Cl)c2)cc1NC(=O)C1CC1,-21.8%,12.6%,.,5.7%,.
O=C(O)C1=C(C(=O)O)C2C=CC1C2,89.1µM*,-18.4%,.,-10.7%[57 µM],.
CC(=O)C1=C(C)NC(SCC(=O)c2ccc(Cl)cc2)=C(C#N)C1c1ccco1 (centres undefined),-24.5%,0.1%,-5.0%,30.5%,?
CCCCC(=O)N(C)c1c(CC)nc2c(OCC=C(C)C)cccn12,.,-0.2%,.,.,.
O=C(O)C1C2CC3C(OC(=O)C31)C2Cl (centres undefined),-0.7%,3.1%,9.2%,28.3%,3.9%[59 µM]
SMILES,JMJD2A Tudor inh,GLS inh,BAZ2B inh,HP1b chromo inh,G9a block
O=C1c2ccccc2C(=O)c2c1ccc1c(=O)n(C3CCCCC3)[nH]c21,25.1µM*,-19.3%,50.1µM*,-10.9%,7.94µM*
Brc1ccc(CNc2cc3c(cc2Br)OCCO3)cc1,?,-0.6%,31.6µM*,?,44.7µM*
COc1cccc(OC)c1C(=O)N1CCN(Cc2c[nH]c3ccccc23)CC1,.,4.6%,.,.,.
CCN(C(=O)c1ccc(Cl)cc1[N+](=O)[O-])c1ccccc1C,-18.9%,-8.7%,-37.6%,23.9%,39.8µM*
COc1ccc(CCN(Cc2cc3ccc(C)cc3n3nnnc23)C(C)=O)cc1OC,11.2µM*,-17.3%,4.5%,-6.7%,-14.8%
C=CCN1C(=O)/C(=c2\sc3nc(=O)c(Cc4ccccc4Cl)nn3c2=O)c2ccccc21,70.8µM*,8.4%,?,?,11.2µM*
CCCn1c(/C=C/c2cc[n+](C)cc2)nc2ccccc21,?,2.2%,?,12.0%,39.8µM*
CCOc1ccc(N=C2C(=O)Nc3ccc(C)c(Br)c32)cc1,?,-10.4%,35.5µM*,?,?
CCOc1ccccc1C1C(C#N)=C(N)Oc2cc(C)n(Cc3ccccn3)c(=O)c21 (centres undefined),-8.1%,27.9%,1.3%,31.4%,50.1µM*
COc1cc(OC)cc(C(=O)N[C@H](C(=O)Nc2nc(-c3cc(OC)ccc3OC)cs2)C(C)C)c1,-31.6%,4.4%,-32.1%,-9.7%,?
COc1cc(C2C(C(C)=O)=C(O)C(=O)N2Cc2ccccc2)ccc1O (centres undefined),17.0%,52.3%,-23.5%,22.2%,44.7µM*
CCn1c(=O)n(CC)c2cc(N3CCCC3)c(NC(=O)c3cccc(C)c3)cc21,?,-1.3%,50.1µM*,-5.7%,28.2µM*
Oc1ccccc1/C=N/N1CCN(c2ccccn2)CC1,?,21.0%,?,5.2%,-5.2%
CN(CC(=O)NCC(=O)Nc1ccc(F)cc1)CC(=O)Nc1ccc(Cl)c(C(F)(F)F)c1,-14.3%,-3.8%,.,15.1%,.
CCOC(=O)C(NC(=O)c1ccccc1)(OCC1(CC)COC1)C(F)(F)F (centres undefined),-11.0%,-3.0%,12.0%,36.7%,2.1%[59 µM]
COC(C(=O)Nc1ccc(Cl)cc1C)c1ccccc1 (centres undefined),-14.5%[57.1 µM],7.2%,-8.6%,29.2%,8.91µM*
CC(C)NC(=S)N/N=C/c1cc(Br)ccc1O,50.1µM*,21.5%,17.8µM*,?,2.5%[59 µM]
O=[N+]([O-])c1cccc(/C=N/N2CCN(Cc3ccc(Cl)cc3)CC2)c1,50.1µM*,-6.4%,20µM*,?,.
CC(=O)N1CCN(C(=O)c2ccc(OC3CCN(Cc4ccccn4)CC3)cc2)CC1,-4.1%,-1.5%,-28.7%,22.3%[57 µM],70.8µM*
COc1ccc(-n2nnc3c(=O)n(C/C=C/c4ccccc4)cnc32)cc1,-1.9%,-1.2%,-5.5%,26.1%,22.2%[12.7 µM]
Cc1ccc(C(=O)NCCn2cc(SCC(=O)Nc3cc(C)on3)c3ccccc32)cc1,-14.8%,2.7%,5.1%,37.4%,-11.2%
O=C1/C(=C/c2ccc(O)cc2)SC(=S)N1Cc1cccnc1,-5.4%,-2.4%,-0.9%,10.4%,-44.8%[59 µM]
N#Cc1ccc(S(=O)(=O)NC2CC2)cc1,-7.0%,13.5%,?,31.5%,7.94µM*
Cc1noc(C)c1-c1nccc(NCCN2CCOCC2)n1,.,.,.,.,-2.0%[0.501 µM]

# High-throughput results (PubChem)
